Assay results reported in ChEMBL document CHEMBL1961873, “Compounds: GSK PKIS; Assays: Nanosyn kinase panel” (2012).

Key:
[1] = molecular target: Casein kinase I isoform gamma-2 (Homo sapiens) (UniProt P78368); details: at 1 µM
[2] = molecular target: Casein kinase I isoform gamma-3 (Homo sapiens) (UniProt Q9Y6M4); details: at 0.1 µM
[3] = molecular target: Casein kinase I isoform gamma-3 (Homo sapiens) (UniProt Q9Y6M4); details: at 1 µM
[4] = molecular target: Cyclin-dependent kinase 1 (Homo sapiens) (UniProt P06493); details: at 0.1 µM
[5] = molecular target: Cyclin-dependent kinase 1 (Homo sapiens) (UniProt P06493); details: at 1 µM
[6] = molecular target: Cyclin-dependent kinase 2 (Homo sapiens) (UniProt P24941); details: at 0.1 µM
[7] = molecular target: Cyclin-dependent kinase 2 (Homo sapiens) (UniProt P24941); details: at 1 µM
[8] = molecular target: Cyclin-dependent kinase 2 (Homo sapiens) (UniProt P24941); details: at 0.1 µM; remark: listed apart in the source
[9] = molecular target: Cyclin-dependent kinase 2 (Homo sapiens) (UniProt P24941); details: at 1 µM; remark: listed apart in the source
[10] = molecular target: T1, CDK3/Cyclin E (Homo sapiens) (UniProt P24864+Q00526); details: at 0.1 µM
[11] = molecular target: T1, CDK3/Cyclin E (Homo sapiens); details: at 1 µM
[12] = molecular target: Cyclin-dependent kinase 4 (Homo sapiens) (UniProt P11802); details: at 0.1 µM
[13] = molecular target: Cyclin-dependent kinase 4 (Homo sapiens) (UniProt P11802); details: at 1 µM
[14] = molecular target: Cyclin-dependent kinase 5 (Homo sapiens) (UniProt Q00535); details: at 0.1 µM
[15] = molecular target: Cyclin-dependent kinase 5 (Homo sapiens) (UniProt Q00535); details: at 1 µM
[16] = molecular target: Cyclin-dependent kinase 6 (Homo sapiens) (UniProt Q00534); details: at 0.1 µM
[17] = molecular target: Cyclin-dependent kinase 6 (Homo sapiens) (UniProt Q00534); details: at 1 µM
[18] = molecular target: Dual specificity protein kinase CLK2 (Homo sapiens) (UniProt P49760); details: at 0.1 µM
[19] = molecular target: Dual specificity protein kinase CLK2 (Homo sapiens) (UniProt P49760); details: at 1 µM
[20] = molecular target: Dual specificity protein kinase CLK3 (Homo sapiens) (UniProt P49761); details: at 0.1 µM
Chain of Dual specificity protein kinase CLK3 (Homo sapiens) (P49761 whole entry, looked up): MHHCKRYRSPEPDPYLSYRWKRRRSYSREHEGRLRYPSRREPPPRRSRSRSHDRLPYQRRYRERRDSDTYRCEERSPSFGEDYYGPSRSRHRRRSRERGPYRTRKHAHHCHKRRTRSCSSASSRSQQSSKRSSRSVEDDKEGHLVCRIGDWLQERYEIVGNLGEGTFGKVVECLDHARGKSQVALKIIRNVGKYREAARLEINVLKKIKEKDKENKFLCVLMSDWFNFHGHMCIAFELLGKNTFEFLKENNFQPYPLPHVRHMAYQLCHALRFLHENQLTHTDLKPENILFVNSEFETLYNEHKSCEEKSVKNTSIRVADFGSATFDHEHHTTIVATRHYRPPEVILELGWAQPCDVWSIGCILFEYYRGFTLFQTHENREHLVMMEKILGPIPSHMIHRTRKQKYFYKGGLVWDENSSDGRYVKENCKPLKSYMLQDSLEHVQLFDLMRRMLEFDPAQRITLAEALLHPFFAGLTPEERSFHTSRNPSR

Chain of Casein kinase I isoform gamma-2 (Homo sapiens) (P78368 whole entry, looked up, canonical isoform): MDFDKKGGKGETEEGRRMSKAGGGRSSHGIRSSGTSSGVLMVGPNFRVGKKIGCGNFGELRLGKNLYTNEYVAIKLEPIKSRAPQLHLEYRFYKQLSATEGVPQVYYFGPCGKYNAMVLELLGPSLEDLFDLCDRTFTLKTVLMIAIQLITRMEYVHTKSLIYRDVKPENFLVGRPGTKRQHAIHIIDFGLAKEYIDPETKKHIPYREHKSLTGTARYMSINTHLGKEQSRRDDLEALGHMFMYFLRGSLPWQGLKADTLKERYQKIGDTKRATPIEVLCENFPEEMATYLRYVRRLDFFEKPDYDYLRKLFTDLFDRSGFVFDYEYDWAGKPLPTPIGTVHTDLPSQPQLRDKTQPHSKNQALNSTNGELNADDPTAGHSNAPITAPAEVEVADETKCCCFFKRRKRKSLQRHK
Chain of Cyclin-dependent kinase 1 (Homo sapiens) (P06493 whole entry, looked up): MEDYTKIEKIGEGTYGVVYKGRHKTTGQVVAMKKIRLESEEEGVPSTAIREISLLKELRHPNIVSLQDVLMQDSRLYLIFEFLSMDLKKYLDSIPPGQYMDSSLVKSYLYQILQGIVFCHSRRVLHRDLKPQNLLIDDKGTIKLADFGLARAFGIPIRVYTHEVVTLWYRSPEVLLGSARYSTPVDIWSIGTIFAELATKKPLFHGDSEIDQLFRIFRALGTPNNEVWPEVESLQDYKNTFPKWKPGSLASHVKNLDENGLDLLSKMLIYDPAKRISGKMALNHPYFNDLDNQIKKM
Chain of Casein kinase I isoform gamma-3 (Homo sapiens) (Q9Y6M4 whole entry, looked up, canonical isoform): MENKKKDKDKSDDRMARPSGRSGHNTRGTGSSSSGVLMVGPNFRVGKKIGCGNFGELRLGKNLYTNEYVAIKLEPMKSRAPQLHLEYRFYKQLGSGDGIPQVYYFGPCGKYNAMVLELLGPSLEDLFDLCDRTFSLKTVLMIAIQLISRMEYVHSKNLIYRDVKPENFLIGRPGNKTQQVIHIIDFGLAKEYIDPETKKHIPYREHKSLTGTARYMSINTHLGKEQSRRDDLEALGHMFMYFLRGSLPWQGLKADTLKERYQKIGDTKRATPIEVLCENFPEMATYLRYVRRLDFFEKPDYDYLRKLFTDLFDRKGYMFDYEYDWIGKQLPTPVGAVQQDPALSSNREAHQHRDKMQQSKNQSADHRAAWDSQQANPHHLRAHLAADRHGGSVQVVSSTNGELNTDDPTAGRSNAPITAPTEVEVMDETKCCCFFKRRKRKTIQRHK
Chain of Dual specificity protein kinase CLK2 (Homo sapiens) (P49760 whole entry, looked up): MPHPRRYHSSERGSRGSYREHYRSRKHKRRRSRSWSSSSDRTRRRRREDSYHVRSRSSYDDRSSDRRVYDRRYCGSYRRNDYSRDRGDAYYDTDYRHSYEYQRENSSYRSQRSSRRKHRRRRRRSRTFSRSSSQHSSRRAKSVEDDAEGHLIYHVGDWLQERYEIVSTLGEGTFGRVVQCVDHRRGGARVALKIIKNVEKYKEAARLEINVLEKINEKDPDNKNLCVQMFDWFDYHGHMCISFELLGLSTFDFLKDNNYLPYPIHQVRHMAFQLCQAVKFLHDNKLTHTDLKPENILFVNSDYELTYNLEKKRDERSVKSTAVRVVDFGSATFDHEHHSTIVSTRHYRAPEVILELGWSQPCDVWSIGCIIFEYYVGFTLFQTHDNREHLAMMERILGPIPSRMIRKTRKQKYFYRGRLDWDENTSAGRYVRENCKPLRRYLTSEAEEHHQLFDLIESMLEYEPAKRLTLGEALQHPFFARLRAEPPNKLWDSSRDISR
Chain of Cyclin-dependent kinase 4 (Homo sapiens) (P11802 whole entry): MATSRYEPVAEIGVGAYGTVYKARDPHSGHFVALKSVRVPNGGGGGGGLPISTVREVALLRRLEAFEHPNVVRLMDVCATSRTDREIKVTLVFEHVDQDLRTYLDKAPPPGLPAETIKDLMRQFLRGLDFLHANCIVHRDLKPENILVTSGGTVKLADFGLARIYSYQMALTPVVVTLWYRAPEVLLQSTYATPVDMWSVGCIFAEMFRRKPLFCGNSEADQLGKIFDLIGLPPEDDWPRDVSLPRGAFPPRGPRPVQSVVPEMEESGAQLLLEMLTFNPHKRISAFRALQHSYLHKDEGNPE
Chain of Cyclin-dependent kinase 5 (Homo sapiens) (Q00535 whole entry, looked up): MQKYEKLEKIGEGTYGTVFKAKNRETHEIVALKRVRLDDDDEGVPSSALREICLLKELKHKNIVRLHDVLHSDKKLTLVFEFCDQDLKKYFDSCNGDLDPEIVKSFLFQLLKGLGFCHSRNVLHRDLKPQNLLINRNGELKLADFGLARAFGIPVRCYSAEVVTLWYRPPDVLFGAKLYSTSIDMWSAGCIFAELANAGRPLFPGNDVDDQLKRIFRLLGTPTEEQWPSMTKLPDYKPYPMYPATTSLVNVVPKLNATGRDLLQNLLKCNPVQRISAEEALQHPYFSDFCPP
Chain of Cyclin-dependent kinase 6 (Homo sapiens) (Q00534 whole entry): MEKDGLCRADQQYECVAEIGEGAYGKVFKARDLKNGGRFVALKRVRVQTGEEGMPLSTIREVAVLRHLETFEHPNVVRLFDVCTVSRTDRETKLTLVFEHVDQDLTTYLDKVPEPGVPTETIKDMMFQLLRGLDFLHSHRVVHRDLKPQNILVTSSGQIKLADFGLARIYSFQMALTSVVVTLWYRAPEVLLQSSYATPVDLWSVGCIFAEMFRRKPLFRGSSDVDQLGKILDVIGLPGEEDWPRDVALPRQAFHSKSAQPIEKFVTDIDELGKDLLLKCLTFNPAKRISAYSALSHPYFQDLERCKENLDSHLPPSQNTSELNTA
T1 sequence (P24864 whole entry, looked up): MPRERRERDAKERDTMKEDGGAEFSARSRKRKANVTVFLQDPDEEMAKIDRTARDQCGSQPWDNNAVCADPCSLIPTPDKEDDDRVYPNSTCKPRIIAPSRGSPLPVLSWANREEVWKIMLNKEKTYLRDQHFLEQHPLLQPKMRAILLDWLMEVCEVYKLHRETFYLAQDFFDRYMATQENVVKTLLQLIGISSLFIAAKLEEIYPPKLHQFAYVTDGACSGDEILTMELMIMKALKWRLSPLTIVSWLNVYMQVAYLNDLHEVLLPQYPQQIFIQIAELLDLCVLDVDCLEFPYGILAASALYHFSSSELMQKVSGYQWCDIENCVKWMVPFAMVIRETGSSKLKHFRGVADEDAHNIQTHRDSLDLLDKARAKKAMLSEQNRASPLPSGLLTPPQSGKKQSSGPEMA
T1 sequence (Q00526 whole entry, looked up): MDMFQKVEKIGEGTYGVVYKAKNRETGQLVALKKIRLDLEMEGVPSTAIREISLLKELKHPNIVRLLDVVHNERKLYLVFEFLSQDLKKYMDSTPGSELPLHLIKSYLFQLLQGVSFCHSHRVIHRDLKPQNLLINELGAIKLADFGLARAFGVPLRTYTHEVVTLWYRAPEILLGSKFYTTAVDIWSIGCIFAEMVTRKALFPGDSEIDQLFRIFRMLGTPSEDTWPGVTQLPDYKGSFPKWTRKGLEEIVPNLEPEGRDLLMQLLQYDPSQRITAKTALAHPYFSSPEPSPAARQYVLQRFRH

Structure (SMILES) | inhibition [1] | inhibition [2] | inhibition [3] | inhibition [4] | inhibition [5] | inhibition [6] | inhibition [7] | inhibition [8] | inhibition [9] | inhibition [10] | inhibition [11] | inhibition [12] | inhibition [13] | inhibition [14] | inhibition [15] | inhibition [16] | inhibition [17] | inhibition [18] | inhibition [19] | inhibition [20]
O=C1Nc2ccccc2/C1=C1\CCc2cc(O)ccc21 | 8.01% | 4.01% | 6.11% | 1.03% | 3.82% | 3.01% | 5.49% | 5.72% | 10.6% | 4.58% | 2.91% | 3.57% | 7.74% | 1.5% | 7.54% | 3.57% | 30.5% | 2.81% | 13.6% | 1.61%
Cc1ccc(-c2cc3c(NC(=O)C4CC4)ncnc3o2)cc1 | 5.03% | 2.01% | 3.1% | 0.77% | 3.16% | 1.63% | 0.2% | 4.69% | 6.42% | 1.4% | -0.64% | 3.36% | 4.97% | 1.87% | 3.17% | 1.55% | 3.23% | -0.87% | 6.08% | 2.11%
Cc1c2ccc(N(C)c3ccnc(Nc4cccc(S(N)(=O)=O)c4)n3)cc2nn1C | 0.79% | -0.12% | 1.23% | -2.06% | 1.04% | -1.06% | 4.54% | 2.08% | 4.14% | 3.58% | 2.13% | -3.55% | 9.57% | -1.58% | 0.35% | -1.51% | 15.3% | 1.61% | 0.97% | -1.14%
CCN1CCC(C(=O)Nc2n[nH]c3nnc(-c4cccc(F)c4F)cc23)CC1 | -0.17% | 0.17% | 1.35% | 3.89% | 22.6% | 3.86% | 20.4% | 3.75% | 12.4% | 2.37% | 16.7% | 5.92% | 36.6% | 2.96% | 14.1% | 5.64% | 28.9% | -0.21% | 2.56% | 1.25%
COC(=O)Nc1nc2cc(Oc3ccc(NC(=O)Nc4ccccc4)cc3)ccc2[nH]1 | 1.9% | 0.58% | 1.63% | 1.24% | 1.72% | 1.21% | 0.35% | 1.69% | 3.15% | 2.16% | -3.23% | 0.66% | 1.41% | 0.28% | 0.86% | 0.73% | -1.23% | 1.75% | -1.36% | 1.37%
CCOc1ccc2c(-c3ccnc(Nc4cc(OC)cc(C(F)(F)F)c4)n3)cnn2n1 | 2.72% | -2.09% | 2.37% | 2.86% | 12.1% | 2.24% | 12.5% | 1.37% | 11.9% | 3.56% | 3.56% | 1.15% | 6.68% | 2.44% | 9.18% | 2.68% | 7.59% | 81.2% | 96.3% | 3.69%
Fc1cccc(COc2ccc(Nc3ncncc3C#Cc3ccccc3)cc2Cl)c1 | 4.69% | 4.31% | 4.88% | 0.35% | 1.89% | 1.7% | 5.5% | 4.38% | 4.99% | 1.59% | -2.37% | 2.27% | 2.61% | 1.02% | 1.31% | 3.3% | 2.89% | 1.45% | 2.09% | 2.41%
